Source: ChEMBL document CHEMBL3988442, “University of Dundee, Small-Polar-MMV Screening Library” (2021)
For some assays here: Entries with a potency or affinity are not part of this list.

How the values were obtained:
Design in all cases: scale not given: direction of the effect not stated beside the values
[1] = target: Protein translocase subunit SecA (Escherichia coli (strain K12)) (UniProt P10408); assay: Assay to Identify E. coli SecA ATPase Inhibitors; format: functional; details: 30 µM
[2] = target: T1, Ubiquitin-activating enzyme e1, putative (Leishmania donovani (strain BPK282A1)) (UniProt E9BSI1); assay: Leishmania donovani Ubiquitin Activating Enzyme (LdE1); format: functional; details: 30 µM
T1 sequence (whole entry): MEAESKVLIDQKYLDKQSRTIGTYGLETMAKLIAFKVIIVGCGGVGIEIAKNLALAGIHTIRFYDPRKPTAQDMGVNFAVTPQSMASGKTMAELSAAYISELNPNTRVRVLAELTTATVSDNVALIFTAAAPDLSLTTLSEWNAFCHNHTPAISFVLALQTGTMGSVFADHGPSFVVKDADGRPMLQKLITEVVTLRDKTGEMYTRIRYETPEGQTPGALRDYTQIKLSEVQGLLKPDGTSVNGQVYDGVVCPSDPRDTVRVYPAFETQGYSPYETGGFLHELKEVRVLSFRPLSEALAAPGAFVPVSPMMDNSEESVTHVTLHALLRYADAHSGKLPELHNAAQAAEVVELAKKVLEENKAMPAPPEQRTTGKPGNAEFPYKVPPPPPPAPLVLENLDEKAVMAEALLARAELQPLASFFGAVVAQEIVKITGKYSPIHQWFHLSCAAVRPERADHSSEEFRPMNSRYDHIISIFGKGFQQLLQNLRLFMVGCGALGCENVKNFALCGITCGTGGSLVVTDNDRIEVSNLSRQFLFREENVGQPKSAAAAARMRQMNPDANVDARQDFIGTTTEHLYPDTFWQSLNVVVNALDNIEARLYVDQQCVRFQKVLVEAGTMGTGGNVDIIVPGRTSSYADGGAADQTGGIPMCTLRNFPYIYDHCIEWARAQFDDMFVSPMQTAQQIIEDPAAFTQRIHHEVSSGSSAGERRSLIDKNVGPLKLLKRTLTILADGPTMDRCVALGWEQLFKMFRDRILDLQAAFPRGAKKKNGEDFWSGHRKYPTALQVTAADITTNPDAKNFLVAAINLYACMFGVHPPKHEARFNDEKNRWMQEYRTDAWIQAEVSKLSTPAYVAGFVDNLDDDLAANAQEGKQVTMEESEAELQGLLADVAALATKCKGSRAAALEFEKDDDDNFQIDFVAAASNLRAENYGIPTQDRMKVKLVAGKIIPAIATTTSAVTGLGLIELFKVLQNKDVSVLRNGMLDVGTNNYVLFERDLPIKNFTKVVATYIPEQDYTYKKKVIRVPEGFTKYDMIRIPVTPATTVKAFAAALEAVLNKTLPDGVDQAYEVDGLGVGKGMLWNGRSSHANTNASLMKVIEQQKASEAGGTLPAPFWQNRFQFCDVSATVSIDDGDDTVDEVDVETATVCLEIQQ

[3] = target: AMP-activated protein kinase, AMPK (Homo sapiens) (UniProt P54646+O43741+P54619+Q9UGJ0+Q9Y478+Q13131+Q9UGI9); assay: AMP-dependent Kinase enzyme assay. An in vitro enzyme assay that detects ADP turnover that is directly proportional to AMPK activity. This uses naive AMPK that is activated during the assay with MK-8722; format: functional; details: 30 µM
[4] = target: Sialic acid-binding Ig-like lectin 9 (Homo sapiens) (UniProt Q9Y336); assay: Hs-Siglec9 ALPHAscreen SOP 20170721; details: 10 µM
Chain of Sialic acid-binding Ig-like lectin 9 (Homo sapiens) (Q9Y336 whole entry): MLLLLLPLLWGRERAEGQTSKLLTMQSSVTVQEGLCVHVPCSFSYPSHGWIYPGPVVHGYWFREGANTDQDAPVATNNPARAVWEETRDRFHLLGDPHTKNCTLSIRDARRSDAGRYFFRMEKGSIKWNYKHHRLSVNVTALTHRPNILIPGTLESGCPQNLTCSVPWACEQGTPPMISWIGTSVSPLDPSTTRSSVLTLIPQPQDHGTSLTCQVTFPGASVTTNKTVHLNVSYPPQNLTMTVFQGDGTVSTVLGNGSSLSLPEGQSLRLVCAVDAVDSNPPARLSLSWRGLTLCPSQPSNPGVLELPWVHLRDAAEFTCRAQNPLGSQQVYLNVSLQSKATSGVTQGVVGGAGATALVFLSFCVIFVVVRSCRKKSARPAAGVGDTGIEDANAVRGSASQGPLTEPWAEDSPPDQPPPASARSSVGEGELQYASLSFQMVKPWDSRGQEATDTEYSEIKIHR

Trypanosoma cruzi = assay: Trypanosoma cruzi phosphomannomutase and mannose-1-phosphate guanylyltransferase assay; format: functional; details: 10 µM
[5] = target: T2, Arginase-2, mitochondrial (Homo sapiens) (UniProt P78540); assay: in vitro enzyme assay to detect the production of urea directly proportional to the activity of Arginase II; format: functional; details: 33.3 µM; further: in the data most compounds retested in dose-response had high values
T2 sequence (whole entry): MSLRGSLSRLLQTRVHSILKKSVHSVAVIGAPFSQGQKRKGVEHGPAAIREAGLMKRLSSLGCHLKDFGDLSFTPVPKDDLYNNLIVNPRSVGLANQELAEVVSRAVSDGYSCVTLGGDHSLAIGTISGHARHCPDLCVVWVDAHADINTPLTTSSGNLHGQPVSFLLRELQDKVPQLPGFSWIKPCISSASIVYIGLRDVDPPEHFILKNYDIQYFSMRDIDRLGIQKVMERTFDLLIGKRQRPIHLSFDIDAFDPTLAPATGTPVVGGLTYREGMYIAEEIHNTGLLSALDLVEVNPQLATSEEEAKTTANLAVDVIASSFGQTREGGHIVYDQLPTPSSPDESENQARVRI

[6] = target: T3, Proteasome subunit beta (Trypanosoma cruzi) (UniProt O96673); assay: Trypanosoma cruzi proteasome chymotrypsin-like activity (TcProtChymo) assay.; further: in the data most compounds retested in dose-response had high values; format: functional; details: 9.37 µM
T3 sequence (whole entry): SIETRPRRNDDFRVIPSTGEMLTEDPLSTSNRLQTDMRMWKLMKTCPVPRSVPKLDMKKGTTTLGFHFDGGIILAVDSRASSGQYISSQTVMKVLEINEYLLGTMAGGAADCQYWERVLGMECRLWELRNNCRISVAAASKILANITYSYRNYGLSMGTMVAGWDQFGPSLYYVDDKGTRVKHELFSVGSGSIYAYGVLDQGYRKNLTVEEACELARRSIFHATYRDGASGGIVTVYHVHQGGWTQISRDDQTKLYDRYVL

Homo sapiens = species on record: Homo sapiens; assay: To identify inhibition of the IFN signalling (Jak-Stat) pathway via expression of an eGFP reporter gene under the control of an IFN-stimulated response element (ISRE) containing MxA promoter.; format: functional; details: 30 µM
[7] = target: T4, Tyrosyl-tRNA synthetase, putative (Trypanosoma cruzi (strain CL Brener)) (UniProt Q4DSP6); assay: Trypanosoma cruzi tyrosyl tRNA synthetase (TcYRS) _High Tyrosine SOP; format: functional; details: 30 µM; further: in the data most compounds retested in dose-response had high values
T4 sequence (whole entry): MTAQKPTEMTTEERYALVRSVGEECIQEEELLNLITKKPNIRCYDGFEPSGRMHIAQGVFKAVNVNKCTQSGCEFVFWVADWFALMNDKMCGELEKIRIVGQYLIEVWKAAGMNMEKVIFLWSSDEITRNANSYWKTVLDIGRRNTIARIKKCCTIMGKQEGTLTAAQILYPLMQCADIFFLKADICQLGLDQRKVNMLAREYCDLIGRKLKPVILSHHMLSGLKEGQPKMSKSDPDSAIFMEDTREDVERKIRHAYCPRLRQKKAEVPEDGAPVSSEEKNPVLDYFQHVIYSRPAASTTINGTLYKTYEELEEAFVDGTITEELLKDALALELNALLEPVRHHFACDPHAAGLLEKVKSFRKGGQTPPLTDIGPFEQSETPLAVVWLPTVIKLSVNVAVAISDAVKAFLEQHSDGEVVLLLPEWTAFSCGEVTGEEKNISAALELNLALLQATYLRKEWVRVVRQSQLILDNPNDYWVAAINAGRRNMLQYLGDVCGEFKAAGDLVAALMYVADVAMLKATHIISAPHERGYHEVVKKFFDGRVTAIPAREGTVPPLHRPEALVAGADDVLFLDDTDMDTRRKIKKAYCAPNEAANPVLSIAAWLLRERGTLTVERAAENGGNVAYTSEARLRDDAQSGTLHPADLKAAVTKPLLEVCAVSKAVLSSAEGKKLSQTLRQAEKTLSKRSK

[8] = target: T4, Tyrosyl-tRNA synthetase, putative (Trypanosoma cruzi (strain CL Brener)); assay: Trypanosoma cruzi tyrosyl tRNA synthetase (TcYRS) SOP; format: functional; details: 30 µM
[9] = target: Chromo domain-containing protein 1 (Saccharomyces cerevisiae (strain ATCC 204508 / S288c) (Baker's yeast)) (UniProt P32657); assay: ScCHD-1 Enzyme Inhibition Assay; format: functional; details: 30 µM; further: in the data most compounds retested in dose-response had high values
Chain of Chromo domain-containing protein 1 (Saccharomyces cerevisiae (strain ATCC 204508 / S288c) (Baker's yeast)) (P32657 whole entry, the tested form may be a part): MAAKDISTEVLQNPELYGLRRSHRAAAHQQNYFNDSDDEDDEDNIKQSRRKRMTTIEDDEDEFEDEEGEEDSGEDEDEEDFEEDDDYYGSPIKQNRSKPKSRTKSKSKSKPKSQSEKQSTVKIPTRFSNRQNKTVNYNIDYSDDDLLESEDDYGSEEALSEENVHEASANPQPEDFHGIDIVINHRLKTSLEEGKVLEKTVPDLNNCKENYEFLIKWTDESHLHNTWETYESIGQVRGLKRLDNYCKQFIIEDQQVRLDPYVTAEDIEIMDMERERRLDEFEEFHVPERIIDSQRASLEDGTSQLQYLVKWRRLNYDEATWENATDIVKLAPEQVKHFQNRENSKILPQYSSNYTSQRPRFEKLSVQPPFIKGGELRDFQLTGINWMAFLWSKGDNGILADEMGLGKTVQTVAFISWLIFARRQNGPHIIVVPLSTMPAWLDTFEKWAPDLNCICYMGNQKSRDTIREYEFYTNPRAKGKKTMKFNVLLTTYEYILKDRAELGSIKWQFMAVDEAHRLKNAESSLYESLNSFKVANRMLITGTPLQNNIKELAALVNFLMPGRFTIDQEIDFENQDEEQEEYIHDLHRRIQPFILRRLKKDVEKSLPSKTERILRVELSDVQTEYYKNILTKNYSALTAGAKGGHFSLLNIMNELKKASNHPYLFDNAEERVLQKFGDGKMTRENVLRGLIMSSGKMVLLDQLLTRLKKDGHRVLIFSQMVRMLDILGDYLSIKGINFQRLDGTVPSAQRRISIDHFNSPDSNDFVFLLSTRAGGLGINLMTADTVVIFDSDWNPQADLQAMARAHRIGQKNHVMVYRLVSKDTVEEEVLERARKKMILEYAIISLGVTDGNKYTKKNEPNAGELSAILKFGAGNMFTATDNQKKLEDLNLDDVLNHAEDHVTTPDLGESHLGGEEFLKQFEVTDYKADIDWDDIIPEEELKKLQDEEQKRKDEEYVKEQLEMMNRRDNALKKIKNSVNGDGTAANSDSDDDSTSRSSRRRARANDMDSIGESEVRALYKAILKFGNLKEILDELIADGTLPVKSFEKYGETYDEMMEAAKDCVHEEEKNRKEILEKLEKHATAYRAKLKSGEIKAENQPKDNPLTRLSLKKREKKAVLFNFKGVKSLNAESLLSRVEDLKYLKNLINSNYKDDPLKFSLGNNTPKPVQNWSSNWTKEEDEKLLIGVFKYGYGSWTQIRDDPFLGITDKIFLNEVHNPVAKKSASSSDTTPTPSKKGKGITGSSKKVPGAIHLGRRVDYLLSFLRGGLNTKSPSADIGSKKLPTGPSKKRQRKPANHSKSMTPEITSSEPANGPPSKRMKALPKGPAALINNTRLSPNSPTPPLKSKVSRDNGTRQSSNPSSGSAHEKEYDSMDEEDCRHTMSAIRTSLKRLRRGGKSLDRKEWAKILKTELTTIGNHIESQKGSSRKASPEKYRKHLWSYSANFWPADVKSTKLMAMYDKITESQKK

Chain of Protein translocase subunit SecA (Escherichia coli (strain K12)) (P10408 whole entry): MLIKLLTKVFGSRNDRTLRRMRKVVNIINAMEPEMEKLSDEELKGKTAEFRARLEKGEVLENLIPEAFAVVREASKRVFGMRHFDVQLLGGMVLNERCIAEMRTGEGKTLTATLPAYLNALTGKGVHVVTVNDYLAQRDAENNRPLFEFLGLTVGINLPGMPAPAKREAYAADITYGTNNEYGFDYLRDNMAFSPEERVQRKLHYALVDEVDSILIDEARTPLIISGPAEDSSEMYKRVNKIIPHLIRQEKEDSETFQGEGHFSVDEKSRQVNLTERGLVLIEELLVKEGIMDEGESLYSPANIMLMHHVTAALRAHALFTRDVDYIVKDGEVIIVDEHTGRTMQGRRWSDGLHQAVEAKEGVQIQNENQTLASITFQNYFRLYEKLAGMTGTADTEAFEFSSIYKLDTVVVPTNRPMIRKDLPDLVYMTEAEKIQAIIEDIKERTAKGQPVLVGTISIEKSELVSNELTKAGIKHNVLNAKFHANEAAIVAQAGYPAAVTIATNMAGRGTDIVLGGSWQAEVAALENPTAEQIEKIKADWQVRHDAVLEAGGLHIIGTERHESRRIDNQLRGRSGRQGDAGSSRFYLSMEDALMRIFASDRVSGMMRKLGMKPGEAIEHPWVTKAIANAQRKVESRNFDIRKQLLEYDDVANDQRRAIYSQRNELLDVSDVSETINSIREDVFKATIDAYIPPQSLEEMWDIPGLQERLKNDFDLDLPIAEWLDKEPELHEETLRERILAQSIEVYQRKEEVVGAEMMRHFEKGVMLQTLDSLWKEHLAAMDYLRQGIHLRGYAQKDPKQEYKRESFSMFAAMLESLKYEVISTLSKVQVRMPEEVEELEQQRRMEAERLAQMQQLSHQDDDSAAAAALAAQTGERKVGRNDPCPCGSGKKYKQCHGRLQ

SMILES	Percent Effect [1] [%]	Percent Effect [2] [%]	Percent Effect [3] [%]	Percent Effect [4] [%]	Percent Effect (Trypanosoma cruzi) [%]	Percent Effect [5] [%]	Percent Effect [6] [%]	Percent Effect (Homo sapiens) [%]	Percent Effect [7] [%]	Percent Effect [8] [%]	Percent Effect [9] [%]
COc1cccc(CNC(=O)CN2CCCCC2Cn2cccn2)c1 (stereo not given)	-3.05	5.2	2.66	13	4.6	-0.21	2.83	-17	3.81	11.8	-17.2
Cc1nc(C2CCCN(C(=O)CCCn3cccn3)C2)no1 (stereo not given)	-4.66	23.4	-2.84	4.64	4.49	-0.356	5.57	11	6.8	24.4	-8.73
Cc1ccc(C(=O)N2CCN(C(=O)NC(C)Cn3ccnc3)CC2)o1 (stereo not given)	-1.19	10.5	2.03	13.1	3.38	2.3	4.51	18.1	3.43	19.5	-13.5
Cc1cc(C)c(CNC(=O)N2CCN(c3ncccn3)CC2)c(=O)[nH]1	-6.02	7.89	-4.85	6.02	5.08	3.45	16.5	2.72	3.43	7.32	-10.9
Cc1cc2c(=O)n3c(nc2s1)CCN(C(=O)c1cnn(C)c1C)CC3	-6.2	-17.6	6.62	5.04	1.98	-6.26	9.83	13	5.38	11.7	-18.8
O=S(=O)(C1CC1)N1CC[C@]2(C[C@@H](Oc3ccccn3)CO2)C1	-2.9	10.4	2.58	5.55	-2.46	3.23	7.66	11.7	0	8.97	-7.95
COCCN1CC[C@@H]2OC[C@H](C(=O)NCc3cccs3)C[C@@H]2C1	0.484	13.5	0.443	-15.8	-3.23	1.59	8.3	-0.0889	-2.16	5.13	-5
O=C1COc2cc(C(=O)NS(=O)(=O)c3ccccc3F)ccc2N1	-1.86	2.63	3.61	-9.82	-3.46	-3.6	5.16	-3.9	-4.43	-11.1	2.83
Cc1noc([C@@H]2CC[C@@H]3[C@@H](CCN3S(=O)(=O)C3CC3)O2)n1	0.234	8.11	10.7	-3.31	-4.3	3.33	17.2	4.51	5.94	11	6.55
Cc1cc(C)n(CC2CN(Cc3nnsc3Cl)CCO2)n1 (stereo not given)	-1.37	21.1	3.21	2.78	-2.82	-4.21	14.7	-18.7	4.41	17.1	-7.75
